# Measured values published in the supplement of paper PMC8253809.
# Key:
# Assay in all cases: growth inhibition (% activity, log2 RLU normalised to DMSO / staurosporine); higher = more growth inhibition
# Details in all cases: 33 µM
# DIPGX29 = system: DIPGX29 (H3.3 K27M diffuse intrinsic pontine glioma line)
# Outline: (§1)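 pHGG cell lines and H9-derived neural stem cells were grown on Geltrex-coated 384-well plates. Approved drugs were added by pin tool at a single final concentration of about 33 μM, in triplicate, for 7 days at 37 °C, 5% CO2. CellTiter-Glo luminescence was log2-transformed and normalised per plate to % activity between solvent and positive control wells. The growth-inhibition value is the median over replicates.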
# DIPGX37 = system: DIPGX37 (H3.3 K27M diffuse intrinsic pontine glioma line)
# Outline: as §1
# DIPGX7 = system: DIPGX7 (H3.3 K27M diffuse intrinsic pontine glioma line)
# Outline: as §1
# DIPGX9 = system: DIPGX9 (diffuse intrinsic pontine glioma line)
# Outline: as §1
# HGGX39 = system: HGGX39 (paediatric high-grade glioma line)
# Outline: as §1
# HGGX6 = system: HGGX6 (H3.3 G34R paediatric high-grade glioma line)
# Outline: as §1
# HNSC = system: HNSC
# Outline: as §1
# SUDIPGIV = system: SUDIPGIV (diffuse intrinsic pontine glioma line)
# Outline: as §1
# SUDIPGVI = system: SUDIPGVI (diffuse intrinsic pontine glioma line)
# Outline: as §1
# SUDIPGXIII = system: SUDIPGXIII (diffuse intrinsic pontine glioma line)
# Outline: as §1
compound,measurement,setting,value
CN1CCC(=C2c3ccccc3C=Cc3ccccc32)CC1,growth inhibition,DIPGX29,1.58%
same,growth inhibition,DIPGX37,-0.405%
same,growth inhibition,DIPGX7,-0.277%
same,growth inhibition,DIPGX9,2.34%
same,growth inhibition,HGGX39,7.18%
same,growth inhibition,HGGX6,-0.0199%
same,growth inhibition,HNSC,1.09%
same,growth inhibition,SUDIPGIV,3.58%
same,growth inhibition,SUDIPGVI,1.48%
same,growth inhibition,SUDIPGXIII,1.93%
O=C(N[C@H](CO)[C@H](O)c1ccc([N+](=O)[O-])cc1)C(Cl)Cl,growth inhibition,DIPGX29,-0.766%
same,growth inhibition,DIPGX37,2.12%
same,growth inhibition,DIPGX7,-0.167%
same,growth inhibition,DIPGX9,-0.0638%
same,growth inhibition,HGGX39,1.67%
same,growth inhibition,HGGX6,-1.13%
same,growth inhibition,HNSC,3.64%
same,growth inhibition,SUDIPGIV,-0.734%
same,growth inhibition,SUDIPGVI,0.976%
same,growth inhibition,SUDIPGXIII,-0.883%
COc1cc2nc(N3CCN(C(=O)c4ccco4)CC3)nc(N)c2cc1OC,growth inhibition,DIPGX29,7.72%
same,growth inhibition,DIPGX37,-2.22%
same,growth inhibition,DIPGX7,1.17%
same,growth inhibition,DIPGX9,3.48%
same,growth inhibition,HGGX39,-0.781%
same,growth inhibition,HGGX6,18.9%
same,growth inhibition,HNSC,-0.602%
same,growth inhibition,SUDIPGIV,-3.54%
same,growth inhibition,SUDIPGVI,-4.38%
same,growth inhibition,SUDIPGXIII,-1.72%
CC1=C(CC(=O)O)c2cc(F)ccc2/C1=C\c1ccc([S+](C)[O-])cc1 (stereo not given),growth inhibition,DIPGX29,1.11%
same,growth inhibition,DIPGX37,1.67%
same,growth inhibition,DIPGX7,0.000497%
same,growth inhibition,DIPGX9,0.866%
same,growth inhibition,HGGX39,0.763%
same,growth inhibition,HGGX6,2.31%
same,growth inhibition,HNSC,-0.224%
same,growth inhibition,SUDIPGIV,0.82%
same,growth inhibition,SUDIPGVI,2.02%
same,growth inhibition,SUDIPGXIII,0.292%
CCCc1cc(C(N)=S)ccn1,growth inhibition,DIPGX29,-2.06%
same,growth inhibition,DIPGX37,-0.994%
same,growth inhibition,DIPGX7,-2.65%
same,growth inhibition,DIPGX9,-1.15%
same,growth inhibition,HGGX39,-0.973%
same,growth inhibition,HGGX6,0.551%
same,growth inhibition,HNSC,-2.9%
same,growth inhibition,SUDIPGIV,-2.46%
same,growth inhibition,SUDIPGVI,-0.254%
same,growth inhibition,SUDIPGXIII,0.671%
CCCCCCOC(=O)NC(=N)c1ccc(NCc2nc3cc(C(=O)N(CCC(=O)OCC)c4ccccn4)ccc3n2C)cc1,growth inhibition,DIPGX29,0.869%
same,growth inhibition,DIPGX37,2.08%
same,growth inhibition,DIPGX7,1.77%
same,growth inhibition,DIPGX9,1.32%
same,growth inhibition,HGGX39,1.62%
same,growth inhibition,HGGX6,2.11%
same,growth inhibition,HNSC,1.37%
same,growth inhibition,SUDIPGIV,0.438%
same,growth inhibition,SUDIPGVI,2.67%
same,growth inhibition,SUDIPGXIII,-16.9%
Cc1c(N(C)C)c(=O)n(-c2ccccc2)n1C,growth inhibition,DIPGX29,-0.911%
same,growth inhibition,DIPGX37,-0.00267%
same,growth inhibition,DIPGX7,0.576%
same,growth inhibition,DIPGX9,-1.42%
same,growth inhibition,HGGX39,2.61%
same,growth inhibition,HGGX6,-1.31%
same,growth inhibition,HNSC,-0.0115%
same,growth inhibition,SUDIPGIV,-1.34%
same,growth inhibition,SUDIPGVI,-0.66%
same,growth inhibition,SUDIPGXIII,0.298%
CN(Cc1cc(Br)cc(Br)c1N)C1CCCCC1,growth inhibition,DIPGX29,2.48%
same,growth inhibition,DIPGX37,1.22%
same,growth inhibition,DIPGX7,4.28%
same,growth inhibition,DIPGX9,3.08%
same,growth inhibition,HGGX39,5.14%
same,growth inhibition,HGGX6,1.81%
same,growth inhibition,HNSC,7.22%
same,growth inhibition,SUDIPGIV,3.97%
same,growth inhibition,SUDIPGVI,3.03%
same,growth inhibition,SUDIPGXIII,-1.94%
CCN1CCCC1CNC(=O)c1cc(S(N)(=O)=O)ccc1OC (stereo not given),growth inhibition,DIPGX29,1.2%
same,growth inhibition,DIPGX37,3.95%
same,growth inhibition,DIPGX7,2.35%
same,growth inhibition,DIPGX9,1.38%
same,growth inhibition,HGGX39,2.29%
same,growth inhibition,HGGX6,0.912%
same,growth inhibition,HNSC,1.32%
same,growth inhibition,SUDIPGIV,0.319%
same,growth inhibition,SUDIPGVI,3.68%
same,growth inhibition,SUDIPGXIII,0.786%
COc1nc(N)nc2c1ncn2[C@@H]1O[C@H](CO)[C@@H](O)[C@@H]1O,growth inhibition,DIPGX29,-0.0296%
same,growth inhibition,DIPGX37,-1.39%
same,growth inhibition,DIPGX7,-1.6%
same,growth inhibition,DIPGX9,1.18%
same,growth inhibition,HGGX39,2.74%
same,growth inhibition,HGGX6,1%
same,growth inhibition,HNSC,-1.01%
same,growth inhibition,SUDIPGIV,0.63%
same,growth inhibition,SUDIPGVI,0.545%
same,growth inhibition,SUDIPGXIII,-2.52%
COc1ccc2c(c1OC)C(=O)O[C@@H]2[C@H]1c2c(cc3c(c2OC)OCO3)CCN1C,growth inhibition,DIPGX29,-0.0995%
same,growth inhibition,DIPGX37,0.428%
same,growth inhibition,DIPGX7,-0.697%
same,growth inhibition,DIPGX9,-1.08%
same,growth inhibition,HGGX39,0.078%
same,growth inhibition,HGGX6,1.48%
same,growth inhibition,HNSC,-1.88%
same,growth inhibition,SUDIPGIV,-0.28%
same,growth inhibition,SUDIPGVI,-0.0763%
same,growth inhibition,SUDIPGXIII,1.03%
C[C@@H]1CCN(C(=O)CC#N)C[C@@H]1N(C)c1ncnc2[nH]ccc12,growth inhibition,DIPGX29,0.671%
same,growth inhibition,DIPGX37,-1.72%
same,growth inhibition,DIPGX7,0.986%
same,growth inhibition,DIPGX9,-0.0672%
same,growth inhibition,HGGX39,1.55%
same,growth inhibition,HGGX6,-3.29%
same,growth inhibition,HNSC,19.9%
same,growth inhibition,SUDIPGIV,-0.0962%
same,growth inhibition,SUDIPGVI,-2.08%
same,growth inhibition,SUDIPGXIII,1.44%
CN(C)CC/C=C1/c2ccccc2COc2ccc(CC(=O)O)cc21,growth inhibition,DIPGX29,1.93%
same,growth inhibition,DIPGX37,3.18%
same,growth inhibition,DIPGX7,2.2%
same,growth inhibition,DIPGX9,2.77%
same,growth inhibition,HGGX39,2.27%
same,growth inhibition,HGGX6,2.49%
same,growth inhibition,HNSC,-0.124%
same,growth inhibition,SUDIPGIV,-0.355%
same,growth inhibition,SUDIPGVI,2.4%
same,growth inhibition,SUDIPGXIII,0.825%
CCOc1nc2cccc(C(=O)OCc3oc(=O)oc3C)c2n1Cc1ccc(-c2ccccc2-c2noc(=O)[nH]2)cc1,growth inhibition,DIPGX29,0.179%
same,growth inhibition,DIPGX37,-1.86%
same,growth inhibition,DIPGX7,1.02%
same,growth inhibition,DIPGX9,0.141%
same,growth inhibition,HGGX39,0.998%
same,growth inhibition,HGGX6,-2.04%
same,growth inhibition,HNSC,16.6%
same,growth inhibition,SUDIPGIV,-1.36%
same,growth inhibition,SUDIPGVI,-4.87%
same,growth inhibition,SUDIPGXIII,-1.75%
Cc1cccc(Nc2ccncc2S(=O)(=O)NC(=O)NC(C)C)c1,growth inhibition,DIPGX29,-1.52%
same,growth inhibition,DIPGX37,1.45%
same,growth inhibition,DIPGX7,-0.371%
same,growth inhibition,DIPGX9,-0.205%
same,growth inhibition,HGGX39,1.47%
same,growth inhibition,HGGX6,-0.821%
same,growth inhibition,HNSC,-0.596%
same,growth inhibition,SUDIPGIV,-1.46%
same,growth inhibition,SUDIPGVI,1.11%
same,growth inhibition,SUDIPGXIII,1.52%
CN(C)CCOC(C)(c1ccccc1)c1ccccn1 (stereo not given),growth inhibition,DIPGX29,-1.53%
same,growth inhibition,DIPGX37,-0.506%
same,growth inhibition,DIPGX7,0.0494%
same,growth inhibition,DIPGX9,-1.25%
same,growth inhibition,HGGX39,0.245%
same,growth inhibition,HGGX6,-0.355%
same,growth inhibition,HNSC,-1.65%
same,growth inhibition,SUDIPGIV,-0.218%
same,growth inhibition,SUDIPGVI,-0.777%
same,growth inhibition,SUDIPGXIII,0.1%
O=C(O)c1cccnc1,growth inhibition,DIPGX29,0.555%
same,growth inhibition,DIPGX37,1.13%
same,growth inhibition,DIPGX7,0.846%
same,growth inhibition,DIPGX9,1.6%
same,growth inhibition,HGGX39,0.355%
same,growth inhibition,HGGX6,1.52%
same,growth inhibition,HNSC,-0.701%
same,growth inhibition,SUDIPGIV,-0.463%
same,growth inhibition,SUDIPGVI,1.65%
same,growth inhibition,SUDIPGXIII,-1.24%
CN1CCC[C@H]1c1cccnc1,growth inhibition,DIPGX29,0.174%
same,growth inhibition,DIPGX37,0.939%
same,growth inhibition,DIPGX7,-1.09%
same,growth inhibition,DIPGX9,-1.61%
same,growth inhibition,HGGX39,2.08%
same,growth inhibition,HGGX6,0.579%
same,growth inhibition,HNSC,-0.787%
same,growth inhibition,SUDIPGIV,-0.338%
same,growth inhibition,SUDIPGVI,-0.198%
same,growth inhibition,SUDIPGXIII,1.09%
CC(=O)Oc1ccc(C(c2ccc(OC(C)=O)cc2)c2ccccn2)cc1,growth inhibition,DIPGX29,2.78%
same,growth inhibition,DIPGX37,3.71%
same,growth inhibition,DIPGX7,5.33%
same,growth inhibition,DIPGX9,8.29%
same,growth inhibition,HGGX39,20.8%
same,growth inhibition,HGGX6,3.52%
same,growth inhibition,HNSC,4.99%
same,growth inhibition,SUDIPGIV,18.7%
same,growth inhibition,SUDIPGVI,3.8%
same,growth inhibition,SUDIPGXIII,5.98%
OC[C@H]1O[C@H](O[C@]2(CCl)O[C@H](CCl)[C@@H](O)[C@@H]2O)[C@H](O)[C@@H](O)[C@H]1Cl,growth inhibition,DIPGX29,-2.41%
same,growth inhibition,DIPGX37,-0.64%
same,growth inhibition,DIPGX7,-2.77%
same,growth inhibition,DIPGX9,-3.01%
same,growth inhibition,HGGX39,-2.1%
same,growth inhibition,HGGX6,-2.77%
same,growth inhibition,HNSC,-5.57%
same,growth inhibition,SUDIPGIV,-0.426%
same,growth inhibition,SUDIPGVI,-3.09%
same,growth inhibition,SUDIPGXIII,0.882%
C[C@H]1C[C@@H]2[C@H]([C@@H](O)C[C@@]3(C)[C@H]2CC[C@]3(O)C(=O)CO)[C@@]2(C)C=CC(=O)C=C12,growth inhibition,DIPGX29,-0.195%
same,growth inhibition,DIPGX37,0.838%
same,growth inhibition,DIPGX7,-1.93%
same,growth inhibition,DIPGX9,2.66%
same,growth inhibition,HGGX39,-0.0158%
same,growth inhibition,HGGX6,-2.28%
same,growth inhibition,HNSC,-1.14%
same,growth inhibition,SUDIPGIV,5.2%
same,growth inhibition,SUDIPGVI,-0.182%
same,growth inhibition,SUDIPGXIII,1.59%
